This assay deals with Solute carrier family 2, facilitated glucose transporter member 1 (Homo sapiens) (UniProt P11166). Nature of the assay: ST_JUDE_LEISH: Cytotoxicity at 2uM final concentration against transgenic Leishmania Mexicana promastigotes LmGLUT1 that are glucose transport deficient and complemented with the human glucose transporter GLUT1. Activity is measured by DNA content using SYBR green in vitro. The class given is functional.
Sequence of Solute carrier family 2, facilitated glucose transporter member 1 (Homo sapiens) (P11166 whole entry): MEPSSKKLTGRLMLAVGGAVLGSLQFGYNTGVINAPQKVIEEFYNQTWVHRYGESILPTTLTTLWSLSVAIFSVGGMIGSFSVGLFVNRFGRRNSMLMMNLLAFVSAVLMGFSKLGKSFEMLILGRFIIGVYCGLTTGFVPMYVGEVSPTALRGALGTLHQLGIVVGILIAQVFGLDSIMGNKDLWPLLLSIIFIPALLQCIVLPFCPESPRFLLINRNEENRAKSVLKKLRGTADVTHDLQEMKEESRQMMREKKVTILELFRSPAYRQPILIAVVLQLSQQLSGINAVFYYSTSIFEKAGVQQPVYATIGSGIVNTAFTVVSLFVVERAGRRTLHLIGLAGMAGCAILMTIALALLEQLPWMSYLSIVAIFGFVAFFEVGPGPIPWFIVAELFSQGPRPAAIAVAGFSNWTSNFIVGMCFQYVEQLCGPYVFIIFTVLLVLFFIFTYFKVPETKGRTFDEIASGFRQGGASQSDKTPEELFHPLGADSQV
On to `Cc1cc(N[C@@H](Cc2ccccc2)C(=O)NCc2cccs2)nc(NCCc2cccnc2)n1`, for which the inhibition amounted to 1.39%.
In the case of `CCN(CC)CCCC(C)Nc1ccnc2ccc(OC)cc12` (stereo not given), the inhibition worked out at 8.15%.
`c1ccc2c(CNc3ccnc(NCc4cccc5ccccc45)n3)cccc2c1`: the inhibition is 9.83%.
Regarding `CC(NCCC1CCC(NC(=O)N[C@H](C)C(O)(c2ccccc2)c2ccccc2)CC1)c1cccc2ccccc12` (stereo not given in full), the inhibition came out at 16.8%.
To `COc1cc(CCON2C(N)=NC(N)=NC2(C)C)cc(OC)c1OC` belongs 2.34%.
To `Oc1ccccc1CCNCC1CCc2ccccc2C1` (stereo not given) belongs -0.47%.
As for `N#Cc1ccc(/C=C/C(=O)NCCCCCN2CCCN(C(=O)Nc3ccc(Cl)c(C(F)(F)F)c3)CC2)cc1`, the figure is 1.18%; as for `COc1cc(Cc2cnc(N)nc2N)cc(OCCCOc2ccccc2)c1OC`, 7.68%.
With `CC(C)CN1CCC(COc2ccc3ncn(-c4cc(O[C@H](C)c5ccccc5C(F)(F)F)c(C(N)=O)s4)c3c2)CC1`, the inhibition is 77.7%.
To `O=C1OC2(CN1CC1CCN(Cc3ccc(O)cc3Cl)C1)c1ccccc1-c1ccccc12` (stereo not given) belongs 0.5%; to `CC(CN1CCN(C)CC1)C(=O)Nc1ccc(-c2ccc(-c3nc4cc(F)ccc4[nH]3)cc2)cc1` (stereo not given), 9.06%.
Consider `COc1ccc(Cc2c(C)nc3nc(N)nc(N)c3c2C)cc1OC`, for which the inhibition was found to be 13.6%.
With `COc1ccc2cc(-c3nc(-c4c(Cl)cccc4Cl)[nH]c3-c3ccnc(NCCC4CCCN4C)c3)ccc2c1` (stereo not given), the inhibition is 29.7%.
With `C1=CN(Cc2ccccc2)C=CC1=C1C=Nc2ccccc21`, the inhibition turned out to be 12.1%.
As to `COc1cc([N+](=O)[O-])ccc1NC(=O)c1cc(Cl)ccc1O`, the inhibition is 7.76%.
In the case of `CN1CCN(c2ccc(-c3cccc(NC(=O)c4cccc(Cl)c4)c3)nn2)CC1`, the inhibition came out at 2.62%.
Take `Cc1nc(-c2ccc(-c3ccc(C(=O)Nc4ccc(I)c(OCC5CCCN5C)c4)cc3)c(C)c2)no1` (stereo not given): the inhibition was 9.63%.
On to `COc1ccc2nccc(N3CCC(NCCNCc4cc5c(cn4)OCCO5)C3)c2n1` (stereo not given), for which the inhibition worked out at 2.14%.
With `O=C(COc1ccccc1Cl)N1CCc2cc3nccc(N4CCN5CCC[C@H]5C4)c3cc21`, the inhibition was found to be 6.5%.
`Nc1nc(N)c2c(ccc3c2ccn3CC2CC2)n1`: the inhibition worked out at 2.11%.
Take `C[C@H](NC(=O)[C@H](Cc1ccccc1)NC(=O)OC(C)(C)C)C(=O)N[C@@H](CC1CCCCC1)C(O)CN` (stereo not given in full): the inhibition is -1.66%.
For `CC(CCCC(=O)Nc1ccc(CC(C)NCCc2cccc(Cl)c2)cc1)NCCc1cccc(Cl)c1` (stereo not given), the inhibition came to 2.68%.
For `Clc1ccc(-c2cnc3ccc(NCCc4cccnc4)nn23)cc1`, the inhibition turned out to be 1.24%.
On to `Cn1cnc(CCNC(=O)c2cccc(-c3ccc(-c4nc5cc(F)ccc5[nH]4)cc3)c2)c1`, for which the inhibition turned out to be 1.27%.
`CCCNc1ccc2nccc(CCN3CCC(NCc4ccc5c(n4)NC(=O)CS5)CC3)c2n1`: the inhibition came out at 3.5%.
`O=c1ccc(-c2nc3cc(Cl)c(Cl)cc3n2Cc2ccc(Cl)cc2Cl)c[nH]1`: the inhibition was -0.54%.
On to `CCNc1cc(C)nc(Nc2ccc(C)cc2)n1`, for which the inhibition is 25.8%.
On to `CN1CCCN(Cc2cccc(-c3cccc(NC(=O)c4ccc(C#N)cc4)c3)c2)CC1`, for which the inhibition is 11%.
Turning to `CC(C)c1sc(N2CCN(C)CC2)nc1C(=O)Nc1cccc2c1CCCC2`, the inhibition worked out at 0.42%.
As to `CC1(C)NC(N)=NC(=N)N1OCCCc1ccc(Cl)cc1Cl`, the inhibition was determined as 2.76%.
As for `O=C1SC(=Cc2ccc(O)c(O)c2)C(=O)N1c1ccccc1`, the figure is 2.29%; as for `O=C(NCCN1CCCCC1)c1ccc(Nc2nccc(Nc3ccc(Oc4ccccc4)cc3)n2)cc1`, 7.53%; as for `O=C(Nc1ccc(OC2CCN(Cc3ccc(F)cc3)CC2)c(Cl)c1)c1ccc(F)cc1`, 2.58%.
`N[C@@H](Cc1ccc(O)cc1)C(=O)NC(c1ccccc1)c1c(O)ccc2ccccc12` (stereo not given in full): the inhibition is -0.12%.
As to `c1ccc(COc2ccnc(NCCCOc3cccc(CN4CCCCC4)c3)c2)cc1`, the inhibition came to 1.52%.
On to `O=C(NCCc1ccccc1F)c1ccc(N2CCN(c3ccncc3)CC2)cn1`, for which the inhibition is 10.3%.
As for `COc1ccc(O)c(C(=O)c2cc(C#N)c(=O)n(-c3ccc(Oc4ccccc4)cc3)c2)c1`, the figure is 10.2%; as for `CCOc1c(CNCCCNc2cc(O)c3ccccc3n2)cc(I)cc1OC`, -0.3%.
In the case of `COc1cc(Cc2cnc(N)nc2N)c2c(c1OC)OC(C)C=C2` (stereo not given), the inhibition was 1.59%.
To `Cc1ccc(CON2C(=N)N=C(N)NC2(C)C)cc1C` belongs 4.78%.

Values taken from ChEMBL document CHEMBL3433997, “St. Jude Leishmania screening dataset” (2016).
